High-throughput results as filed in PubChem.
Compounds with a hit are over-represented: about 19% of the library has one in this group of screens.
Shiga inhibitor: inhibitors of Shiga toxin in Vero cells | hit rate 9.2% among 290,000 | inhibition, % at 38.7 µM | AID 2315 | Vero cells, Shiga toxin protein synthesis inhibition reporter; in the data active = inhibition mostly above about 28%, no sharp cut-off; inactive = mostly below about 43%; note: 0% is about no effect
Pf growth 48h: inhibits P. falciparum growth in the first generation, 48 h; P. falciparum luciferase growth in erythrocytes, 48 h; Potency, µM (doses to about 28.7 µM), for inactives: top-dose activity change, negative = inhibition, actives largely listed as inhibitors; hit rate 5.9% among 310,000; AID 504832; note: potency is the fitted concentration of half-maximal effect; % is set by controls: 0 for no effect and ±100 for the full control effect
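Growth was read as firefly luciferase luminescence after a 48 h, 37 C, 5% CO2 exposure of compounds to reporter-bearing P. falciparum cultures (0.1% parasitemia, 2% hematocrit final) in Albumax-supplemented RPMI 1640.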
SARS PLP yeast: blocks SARS-CoV papain-like protease in a yeast assay; S. cerevisiae expressing SARS-CoV PLpro, growth rescue; Potency, µM (doses to about 32.9 µM), without a hit: at the top dose activity, positive = growth rescue, usual class: activators; hit rate 0.19% among 330,000; AID 485353; calls by dose curve; note: potency is the fitted concentration of half-maximal effect; 0% is about no effect; nearly all actives have a fitted effect of over 55% in size
Pf growth 96h: inhibits malaria parasite growth, 96 h. hit rate 6.9% among 320,000. Potency, µM (doses to about 28.7 µM), inactives show at the highest dose activity change, negative = inhibition, hits mostly inhibitors. P. falciparum luciferase reporter growth, 96 h; note: potency is the fitted concentration of half-maximal effect; % is set by controls: 0 for no effect and ±100 for the full control effect
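Delayed-death screen, second-generation endpoint: infected erythrocytes, 2% hematocrit, 0.05% parasitemia final; 96 hours at 37 C, 5% CO2; luciferase detection reagent; luminescence decrease equals reduced growth.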
Cycloheximide cs: counter-screen for Shiga toxin inhibitors: cycloheximide protein synthesis inhibition | cell reporter, cycloheximide protein synthesis inhibition counterscreen | max response, % | hit rate 12% among 300,000; in the data active = max response mostly above about 13%, no sharp cut-off; inactive = mostly below about 14%; note: read at 38.3 µM for the half of the compounds with a filed dose; 0% is about no effect
AMA1 RON2 block: inhibitors of Plasmodium falciparum AMA1-RON2 interaction; AlphaScreen AMA1-biotinylated RON2 peptide binding; Potency, µM (doses to about 58.2 µM), for the others: at the top dose activity change, negative = inhibition, usual class: inhibitors; hit rate 0.2% among 360,000; AID 720542;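 note: potency is the fitted concentration of half-maximal effect; 0% = vehicle wells and -100% = peptide control; nearly all actives have a fitted effect of over 45% in size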
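AMA1 (3D7) with his tag at 25 nM final met compounds first, then biotinylated RON2 peptide at 25 nM; detection used donor plus acceptor beads, 10 µg/mL apiece, read by AlphaScreen after 30 min at room temperature.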
Starred values were filed as active, the others as inactive; ? = inconclusive; nt = not tested or not shown; ! = not confirmed by another sample; [ ] = dose if it differs, or a comment. Unless noted, calls come from the whole dose curve; as a rule, active = well fitted curve in the direction sought with a large enough effect; inconclusive = small, poorly fitted or top-dose-only effect, or another doubt; inactive = no such curve, though single readings can be large; an effect the other way counts as inactive or inconclusive.

SMILES	Shiga inhibitor	Pf growth 48h	SARS PLP yeast	Pf growth 96h	Cycloheximide cs	AMA1 RON2 block
N/C(COc1cc(Cl)cc(Cl)c1)=N\O	9	17%	0%	7%	2	2%
O=C(N/N=C/c1cc([N+](=O)[O-])ccc1Cl)c1cnccn1	-10	0%	-1%	-12%	-2	-1%
CCc1ccc(/C=N/n2c(C)cc(C)c(C#N)c2=O)cc1	13	9.3µM*	16%	1.7µM*	10	-10%
Cc1cc(C)c2oc(C(=O)Nc3ccc(S(=O)(=O)Nc4nccs4)cc3)cc(=O)c2c1	1	?	1%	?	-2	0%
Clc1ccc(CNc2ncccn2)cc1	43*	15%[0.00184 µM]	1%	68%	26*	5%
O=C(c1cccc(Cl)c1)N1CCN(Cc2ccc3c(c2)OCO3)CC1	5	?	6%	7%	8	-7%
CCOC(=O)Cn1ccc(NC(=O)c2ccc3c(c2)OCO3)n1	-10	17%	-2%	1%	31*	4%
O=C(C[n+]1cc(-c2ccc(Cl)c(Cl)c2)n2c1CCC2)N1c2ccccc2Sc2ccccc21	-2	2.6µM*	-28%	?	8	2%
Cc1ccc(C(=O)OC(C)C(=O)NC2CCCCC2C)cc1S(=O)(=O)N1CCOCC1 (stereo not drawn)	-6	?	1%	-8%	1	-4%
O=c1[nH]nc(SCc2nc3ccccc3s2)n1C1CC1	103*	118%	0%	102%	52*	-4%
O=C1CC(=C(c2ccccc2)c2ccccc2)C(=O)N1CCCCN1CCN(c2ccccc2)CC1	-13	nt	-3%	3.3µM*	-2	?
O=S1(=O)C=C(Sc2nc3ccccc3s2)c2ccccc21	76*	8.3µM*	-23%	nt	77*	21%
COc1ccc(CCN=c2c([N+](=O)[O-])nn(-c3cccc(C)c3)n2O)cc1OC	9	0%	-5%	0%	2	-11%
Cc1ccccc1C(=O)NNC(=O)Nc1ccccc1	7	6%	2%	10%	2	nt
c1ccc(NC2=Nc3ccccc3CS2)cc1	99*	147%	8%	108%[5.75 µM]	31*	-2%
CCCCCc1cc(=O)oc2c(C(CCN3CCCC(C)C3)c3ccc(N(C)C)cc3)c(OC)cc(OC)c12 (stereo not drawn)	2	?	-6%	8.3µM*	-3	14µM*
COc1cccc(/C=C/C(=O)c2ccc(C)c([N+](=O)[O-])c2)c1	12	-3%	5%	-3%	5	-5%
Cn1ccnc1SCC(=O)c1ccc(F)cc1	nt	nt	nt	nt	nt	-8%
C[C@@]12CC(=O)NC1N(C(=O)c1ccccc1)C(c1ccccc1OC(=O)c1ccccc1)C2 (stereo partly drawn)	-31	?	3%	nt	-2	-16%
O=C(Nc1ccc(-n2nncc2-c2ccco2)cc1)c1cccc(F)c1	-12	-26%	2%	?	7	-7%
N/C(=N\OC(=O)CC1CCCCC1)c1cccc(Br)c1	55*	?	-15%	10%	44*	15%
O=C(Nc1cccc2c1CCCC2)c1cc(C2CCCCN2C(=O)OCCF)on1 (stereo not drawn)	nt	nt	nt	nt	nt	-4%
O=c1cc(CN2CC(O)Cc3ccc4ccccc4c32)nc2sccn12 (stereo not drawn)	-16	14%	-1%	?	-2	-5%
COc1cccc(CN2CCCC(C(=O)N3CCCCC3)C2)c1 (stereo not drawn)	3	27%	1%	27%	-4	6%
Cc1cc(O)c(CN(C)C)c2c1C(=O)/C(=C/c1ccco1)O2	-9	6.6µM*	0%	5.2µM*	-2	6%
O=C(Nc1cccc(F)c1)c1ccc2ncsc2c1	105*	30%	-7%	-1%	49*	7%
CCCCNC(=O)C1(C)CCN1C(=O)c1ccc(F)cc1Cl (stereo not drawn)	nt	nt	nt	nt	nt	15%
COc1cccc(-c2c(C#N)c(N)nc3c2c(=O)nc2sccn23)c1	-18	?	0%	21%	-8	nt
CCCCCc1cc(=O)oc2c(C(CCN3CCCC(C)C3)c3cc(OC)c(OC)c(OC)c3)c(OC)cc(OC)c12 (stereo not drawn)	11	2.6µM*	-1%	0.37µM*	-6	-24%
